From PubChem
The list is not random: actives were taken first. Their share in the collection is about 6.5%.
Autofluor 339 – intrinsic fluorescence of library compounds, ex339/em460 – biochemical, MLSMR library, data from DPM-DC assay, artefact control, profiling panel; compound autofluorescence, ex339/em460 nm, NADH buffer; hits give high values; 1 = no-compound wells, NADH background; fluorescence fold increase at 10 µM; hit rate 5.5% among 65,000; AID 709;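 active = at 10 µM, mean starting fluorescence two-fold or more over control wells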;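 also: signal is the first read of a kinetic run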
Spn MK inh – inhibitors of Streptococcus pneumoniae mevalonate kinase; purified MK, PK/LDH-coupled NADH absorbance 340 nm; inhibition, % at 10 µM; hit rate 0.48% among 65,000;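 active = ranked among the strongest by inhibition in the single 10 µM screen, a fixed top-ranked set picked for dose follow-up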
DPM-DC inhibit – blocks S. pneumoniae diphosphomevalonate decarboxylase | purified DPM-DC, PK/LDH coupled NADH fluorescence | calls only at 10 µM | hit rate 0.49% among 65,000;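 active = the 320 compounds with the highest percent inhibition in the single-dose primary screen, excluding strongly autofluorescent ones, cut at about 32% in these data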;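 also: kinetic rate of NADH fluorescence loss reporting ADP formed by the decarboxylase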
Abs 340nm – compounds absorbing at 340 nm. compound absorbance at 340 nm, fold over control. fold change at 10 µM. 65,000 tested, under 10 active. AID 708;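 active = at 10 µM dose, initial 340 nm absorbance at least 2 fold that of control wells; inactive = change under 2 fold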;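 also: initial absorbance extrapolated from kinetic A340 decline of NADH oxidation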
NADH coupling – inhibition of NAD/NADH coupling enzymes, library profiling. hit rate 0.02% among 65,000. AID 774. IC50, µM (doses to about 10 µM), for the others: at the highest dose inhibition. coupled PK/LDH NADH assays, four targets;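 active = single-dose screening hits from any of four coupled enzyme assays that gave an IC50 when retested across doses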;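 also: the DPM-DC format reads NADH fluorescence rather than 340 nm absorbance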
Spn PMK inh – blocks S. pneumoniae phosphomevalonate kinase; purified PMK, PK/LDH-coupled NADH absorbance 340 nm; inhibition, % at 10 µM; hit rate 0.49% among 65,000;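 active = top-ranked compounds by inhibition in the single 10 µM screen, taking a fixed number of the strongest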;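 also: 0% = full reaction with DMSO carrier and 100% = background rate without enzyme reaction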
The depositor's hits bear a star; i = inactive; nt = not tested or not shown; + = active, no number.

SMILES | Autofluor 339 | Spn MK inh | DPM-DC inhibit | Abs 340nm | NADH coupling | Spn PMK inh
COc1ccc2nc3sc(C(=O)N4CCN(C)CC4)cc3cc2c1 | 2.7* | 0 | i | 1 | 7% | 15
Cn1nc(C(=O)Nc2sccc2C(N)=O)ccc1=O | 1.1 | 7 | i | 1.1 | 8% | 18
Cc1c(-c2ccccc2)[n+](=O)c(-c2ccco2)c(C)n1[O-] | 1.5 | 17 | i | 1.1 | 12% | 4
COC(=O)Cc1c(C)c2c(OCc3nn[nH]n3)cc(C)cc2oc1=O | 3.8* | 0 | nt | 1.1 | 0% | 0
COc1cc(NC(=O)c2ccc(-c3ccc(Br)cc3)o2)ccc1NC(=O)C(C)C | 3.8* | 5 | nt | 1.1 | 5% | 4
Cc1cc(OCC(=O)N2CCCC2)ccc1Cl | 1.1 | 1 | i | 1 | 1% | 1
COCCCNC(=O)c1cc2c(=O)n3cccc(C)c3nc2n(C(C)C)c1=N | 5.1* | 8 | nt | 1 | 13% | 18
Cn1c(=N)c(S(=O)(=O)c2ccc(F)cc2)cc2c(=O)n3ccccc3nc21 | 3.4* | 10 | nt | 1 | 13% | 15
CC(C)Cn1c(SCC(=O)NC(=O)Nc2ccc3c(c2)OCCO3)nc2ccccc2c1=O | 1.1 | 0 | i | 1.1 | 6% | 17
O=[n+]1cc(-c2ccc(F)cc2)n([O-])c2c1CCC2 | 1 | 0 | i | 1 | 4% | 18
c1coc(C2Nc3ccccc3-c3nc4ccccc4n32)c1 (stereo not drawn) | 2.3* | 1 | nt | 1.1 | 6% | 11
COc1ccc2c(c1)C1(C)CC(C)(C)N2C(=O)N1c1ccccc1 (stereo not drawn) | 1.4 | 2 | + | 0.98 | 10% | 0
O=c1cccccc1NCc1ccccc1 | 1.1 | 5 | + | 1.1 | 13% | 1
Cc1cc(NC(=O)c2cnn3c(C(F)F)cc(-c4ccccc4)nc23)no1 | 1.2 | 0 | i | 1.1 | 1% | 0
CCOC(=O)c1snc(C(=O)NC2CCCCC2)c1N | 2* | 8 | i | 1 | 3% | 0
Cc1ccc(-c2cc(C(F)F)n3ncc(C(=O)N4CCN5CCCC5C4)c3n2)cc1 (stereo not drawn) | 1.8 | 0 | i | 1.1 | 5% | 1
CCCCn1nc(NC(=O)c2cccs2)c2cc3cc(OC)ccc3nc21 | 3.6* | 4 | nt | 1 | 7% | 10
COc1ccc(OCCn2c(=N)n(CCO)c3ccccc32)cc1 | 1.1 | 4 | i | 1 | 4% | 3
COc1cc2nc(C3CCC3)n(NC(=O)C3CCCC(OC)C3)c(=O)c2cc1OC (stereo not drawn) | 1 | 9 | i | 0.97 | 4% | +
CC(C)(C)NC(=O)CSc1nnc(Cc2ccc3c(c2)OCO3)n1C1CCCCC1 | 1 | 1 | i | 1 | 5% | 14
COc1ccccc1NC(=O)c1sc2nc(-c3ccco3)ccc2c1N | 3.8* | 11 | nt | 1.1 | 7% | 3
COc1ccc(CNC(=O)CSc2ncnc3nc[nH]c23)cc1 | 1.1 | 6 | i | 0.99 | 6% | 11
CCOC(=O)C1CCN(C(=O)C2(NC(=O)Nc3ccccc3Cl)CCCCC2)CC1 | 1 | 7 | i | 0.98 | 3% | 14
N#CC(C(=O)NC1CC1)c1nc2ccccc2nc1N1CCCC1 (stereo not drawn) | 1.8 | 0 | i | 1 | 9% | 16
O=C(Nc1ccc(F)cc1)C1CCCCC1 | 1 | 0 | i | 1 | 2% | 6
SMILES | Autofluor 339 | Spn MK inh | DPM-DC inhibit | Abs 340nm | NADH coupling | Spn PMK inh
CCOC(=O)c1oc2nc(C)c3c(c2c1N)CC(C)(C)OC3 | 3.9* | 0 | nt | 1.1 | 1% | 2
CCOC(=O)N1CCC(NC(=O)c2cc3c(-c4ccc(Cl)cc4)nn(C)c3s2)CC1 | 2.1* | 6 | nt | 1.1 | 8% | 10
COc1ccc(-c2cc3nc4c(c(N5CCC6(CC5)OCCO6)n3n2)CCCC4)cc1 | 2* | 6 | i | 1 | 5% | 8
O=C(NC1CCCC1)C1CC(=O)N(C2CCCCCCC2)C1 (stereo not drawn) | 0.99 | 3 | i | 1 | 5% | 11
COC(=O)C1=C(NC(=O)c2cccc(C)c2)CCS1 | 1.7 | 0 | i | 1 | 5% | 15
COc1ccc(OC)c(CNC(=O)COc2cc(=O)n(C)c3ccccc23)c1 | 1 | 1 | i | 1 | 2% | 17
O=C1c2oc3ccc(Cl)cc3c(=O)c2C(c2ccco2)N1CCN1CCOCC1 (stereo not drawn) | 1.2 | 0 | i | 1.1 | 2% | 7
CCCCNC(=O)c1cc2c(=O)n3cccc(C)c3nc2n1C | 2.1* | 11 | nt | 1.1 | 15% | 18
NC(=O)c1oc2ccc(Cl)cc2c1N | 3.9* | 7 | nt | 1.1 | 9% | 11
Cc1cc(NC(=O)c2cc3nc4c(c(C(F)(F)F)n3n2)CCc2ccccc2-4)no1 | 2.2* | 8 | nt | 1.1 | 16% | 23
COc1ccc2oc(C(=O)C3CC3)c(NC(=O)CCCN3C(=O)c4ccccc4C3=O)c2c1 | 1.1 | 3 | i | 1.1 | 2% | 0
C=CCNc1oc(-c2ccc(OCC)cc2)nc1C#N | 2.3* | 3 | nt | 1.1 | 2% | 0
CCCOC(=O)Cc1n[nH]c(=O)[nH]c1=O | 0.55 | 5 | + | 0.96 | 20% | 10
CCCCCNC(=O)C(C#N)c1nc2ccccc2nc1N1CCCC1 (stereo not drawn) | 2.4* | 10 | i | 1.1 | 10% | 4
O=c1c2ccccc2sn1-c1cc(S(=O)(=O)N2CCOCC2)ccc1N1CCOCC1 | 1.2 | 95* | + | 1 | 62% | 17
COc1ccc(-c2nc(C(N)=O)c3[nH]c(=O)n(-c4cccc(Cl)c4)c3n2)cc1OC | 1.1 | 1 | i | 1 | 1% | 11
CCOc1ccc2nc(C(C)O)[nH]c2c1 (stereo not drawn) | 1.1 | 7 | i | 1.1 | 15% | 16
COCCN(CCOC)c1cc(C)c(C#N)c2nc3ccccc3n12 | 3.8* | 6 | nt | 1.1 | 10% | 13
O=C1CC(c2ccc(F)cc2)Cc2nc(N3CCN(c4ccccc4)CC3)ncc21 (stereo not drawn) | 1.2 | 4 | i | 1 | 2% | 2
Cc1oc2ccccc2c1-c1cn2c(n1)SCC2 | 3.6* | 15 | nt | 1.1 | 16% | 17
N#Cc1c(-c2ccco2)nc(NCC2CCCO2)[nH]c1=O (stereo not drawn) | 1.1 | 13 | i | 1.1 | 9% | 7
Cc1cc(NC(=O)COc2ccc(N(C)S(=O)(=O)c3ccccc3)cc2)no1 | 1.1 | 3 | i | 0.99 | 4% | 10
CN1c2ccccc2-c2nc3ccccc3n2C1c1ccncc1 (stereo not drawn) | 1.9 | 5 | i | 1.1 | 5% | 10
Cc1cc2n(n1)C(c1ccc3c(c1)OCO3)Nc1c(C)cccc1-2 (stereo not drawn) | 2.2* | 12 | i | 0.98 | 9% | 7
